# Assay outcomes as filed in PubChem BioAssay.
# Mcl1-Bid inh = disrupts binding of human Mcl-1 to Bid peptide; inhibition, % at 21.7 µM; hit rate 0.97% among 220,000; TR-FRET Mcl-1/Bid-Dy647 peptide binding, 1536-well; AID 1021; Q07820;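 active = compounds that cut the binding signal by more than half at the single screening dose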;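 also: His-tagged Mcl-1 with europium anti-His antibody binding Bid BH3 peptide; 0% = Mcl-1 plus peptide wells and 100% = peptide-only wells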
# Bim-Mcl-1 = inhibitors of Bim-Mcl-1 interaction, human; hit rate 0.1% among 190,000; Bead-based flow cytometry, Bim peptide-Mcl-1 binding; AID 1009; inhibition, % at 10 µM; in the data active = inhibition above about 40%;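 also: 0% = no compound tracer wells and 100% = peptide blocker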
# Mcl1 Noxa PPI = disrupts binding of human Mcl-1 to Noxa peptide; Q07820; TR-FRET Mcl-1/Noxa peptide binding, 2 h; inhibition, % at 21.7 µM; AID 1022; hit rate 1.5% among 220,000;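 active = compounds that cut the protein-peptide binding signal by more than 50% relative to plate controls in a single-dose test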;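 also: His-tagged Mcl-1 with rhodamine Noxa BH3 peptide and terbium anti-His antibody; 0% = Mcl-1 plus Noxa peptide wells and 100% = peptide-only wells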
# GLD-1 TGE inh = GLD-1-TGE RNA interaction inhibition (C. elegans). Q17339. purified GLD-1 + fluorescein TGE RNA, fluorescence polarization. inhibition, % at 5.96 µM. hit rate 0.44% among 320,000. AID 2280;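 active = percent inhibition above a per-plate cutoff, the plate mean of test compounds plus 3 SD, cut at about 30% in these data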;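 also: 0% = DMSO wells with GLD-1 and probe and 100% = wells lacking GLD-1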
# Target sequence (Q17339 whole entry, looked up): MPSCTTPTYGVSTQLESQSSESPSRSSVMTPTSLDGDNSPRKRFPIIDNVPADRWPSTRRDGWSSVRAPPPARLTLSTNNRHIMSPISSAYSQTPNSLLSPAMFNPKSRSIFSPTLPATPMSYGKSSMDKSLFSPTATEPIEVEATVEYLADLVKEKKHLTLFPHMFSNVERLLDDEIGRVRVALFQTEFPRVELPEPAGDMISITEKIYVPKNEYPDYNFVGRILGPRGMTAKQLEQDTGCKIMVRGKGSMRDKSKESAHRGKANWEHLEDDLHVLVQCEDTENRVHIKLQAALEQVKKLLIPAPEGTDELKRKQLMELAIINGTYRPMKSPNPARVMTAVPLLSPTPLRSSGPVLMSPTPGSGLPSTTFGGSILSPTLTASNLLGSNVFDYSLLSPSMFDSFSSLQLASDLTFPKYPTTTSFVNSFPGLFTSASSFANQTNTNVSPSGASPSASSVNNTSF
# MCL1-BIM inh = inhibitors of human MCL1 binding to BIM-BH3 peptide; hit rate 0.68% among 320,000; AID 2057; GST-MCL1 / FITC-Bim-BH3 fluorescence polarization; inhibition, % at 10.9 µM;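 active = inhibition above the mean inhibition of all tested compounds plus 3 SD, set per campaign, cut at about 40% in these data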;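 also: 0% = DMSO wells and 100% = unlabeled Bim-BH3 peptide control; higher means more loss of mP so more displacement of Bim peptide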
# Bcl-xL primary = Bcl-xL (human) inhibition; GST-Bcl-xL / FITC-Bim BH3 peptide fluorescence polarization; hit rate 0.7% among 320,000; Q07817; inhibition, % at 10.9 µM;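 active = inhibition above the mean of all tested compounds plus 3 SD, cutoff set per campaign, cut at about 30% in these data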;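 also: 0% = DMSO wells and 100% = unlabeled Bim-BH3 peptide competitor; inhibitors lower millipolarization by displacing the labeled peptide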
# GLD1 RNA confirm = GLD-1 TGE RNA interaction inhibition, confirmation; hit rate 10% among 550; GLD-1/FL-TGE RNA fluorescence polarization, biochemical; AID 2459; inhibition, % at 5.96 µM; shares compounds with GLD-1 TGE inh;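 active = average inhibition across triplicates above the hit cutoff set in the primary screen, cut at about 32% in these data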;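 also: 0% = GLD-1 with RNA probe and DMSO and 100% = wells lacking GLD-1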
# The depositor's hits bear a star; . = no result shown. Sampled rows, rich in hits. Any-hit rate of the full collection: about 2.3%.
SMILES,Mcl1-Bid inh,Bim-Mcl-1,Mcl1 Noxa PPI,GLD-1 TGE inh,MCL1-BIM inh,Bcl-xL primary,GLD1 RNA confirm
CCn1c(C)nc2cc(C(=O)N/N=C/c3ccc(N4CCOCC4)cc3)ccc21,-51,-1,10,-19,-9,-5,.
CC1CN(C(=O)COC(=O)c2ccccc2O)CC(C)O1 (stereo not given),.,.,.,2,6,7,.
C[C@@]12C(=O)N(c3ccc(Br)cc3)C(=O)N1[C@@H]1c3ccccc3OC[C@@H]1[C@H]2c1ccccc1,.,.,.,2,.,.,.
Cc1ccc(S(=O)(=O)N(C)Cc2ccc(C(=O)N/N=C3\CCCC(=O)C3)cc2)cc1,-83,-31,7,49*,3,2,3
COc1ccc(C2CC2C(C)=O)cc1 (stereo not given),-32,1,6,-4,-2,6,.
COc1cc(/C=C(\C#N)c2nc3ccccc3[nH]2)cc(Br)c1OCc1ccc(F)cc1,7,0,28,97*,-5,5,-2
Cc1ccc(C=C2C(=O)c3ccccc3C2=O)o1,4,-4,23,-4,4,7,.
Cc1ccc2c(c1)c1c3n2CCN(C(=O)CN2CCN(C)CC2)C3CCC1 (stereo not given),-39,1,8,4,-6,2,.
Cc1cc2c(c(=O)o1)C(c1ccc([N+](=O)[O-])o1)C(C#N)=C(N)O2 (stereo not given),-26,.,2,36*,47*,46*,-6
C[C@H](NC(=O)c1ccccc1)C(=O)N1CCC2(CC1)NCCc1[nH]cnc12,.,.,.,0,1,1,.
CC1(C)CC(=O)C/C(=N/NC(=O)COc2ccc3ccccc3c2Br)C1,.,.,.,31*,14,5,1
COc1ccc(Nc2ncc3c(n2)CC(c2ccc(OC)cc2)CC3=O)cc1 (stereo not given),3,0,11,45*,-1,4,1
COc1cc(C(=O)NC(=S)Nc2ccc([N+](=O)[O-])cc2)cc(OC)c1OC,-9,-6,26,32*,12,7,-3
CCOC(=O)C1=C(O)c2ccccc2C(=O)/C1=C\c1ccc(CC)cc1,52*,0,85*,38*,31,24,-3
COc1ccccc1Nc1cc2cc(Br)ccc2c(=O)[nH]1,.,.,.,2,-4,7,.
COc1ccc(S(=O)(=O)N(CC(=O)NC2CC2)C2CCCCC2)cc1Cl,-1,-2,5,8,7,8,.
Oc1ccc(/C=N/Nc2cc(N3CCCC3)nc(N3CCCC3)n2)cc1,-55,0,15,39*,24,17,38*
Cc1ccccc1C(=O)NC(=S)N(C)CCc1ccccn1,-21,3,11,-1,0,5,.
O=C(O)Cn1c2c(c3ccccc31)CCCC2,-22,1,7,33*,48*,39*,25
CN(C(=S)NC(=O)c1ccccc1)c1c(N)n(Cc2ccccc2)c(=O)[nH]c1=O,-35,.,7,-3,7,7,.
C=CCn1c(N)cc(=O)nc1SCC(=O)Nc1ccc(C(=O)OCC)cc1,.,.,.,6,-4,-2,.
CCOc1cccc(=O)c2c(C)n(Cc3ccccc3)c(C)c12,-14,3,16,5,7,6,.
CCCNC(=O)c1onc(CSc2ccc(Cl)cc2)c1C(=O)NCCC(C)C,.,.,.,44*,10,8,-6
Cc1nn2c(NCCCN(C)C)c3c(nc2c1-c1ccccc1)CCC3,-9,-5,3,31*,2,0,4
Cc1cccc(OCCNc2ccc([N+](=O)[O-])cn2)c1,-39,-5,18,32*,-4,2,5
SMILES,Mcl1-Bid inh,Bim-Mcl-1,Mcl1 Noxa PPI,GLD-1 TGE inh,MCL1-BIM inh,Bcl-xL primary,GLD1 RNA confirm
CC(C(=O)N1c2ccccc2CC1C)N1CCN(S(=O)(=O)c2ccccc2F)CC1 (stereo not given),.,.,.,-1,3,2,.
Nc1c(C(=O)OCC(=O)Nc2cccc([N+](=O)[O-])c2)[nH]c(=O)[nH]c1=O,.,.,.,33*,.,.,14
O=C(Cc1ccc(-n2c(=O)c3sccc3n(CC(=O)Nc3ccccc3F)c2=O)cc1)NCc1ccco1,-10,4,-2,2,4,5,.
O=C(COC(=O)c1ccco1)NCc1ccc2c(c1)OCO2,-19,.,13,-4,2,0,.
CC1CCCCC1NC(=O)CN1C(=O)c2cccc(N)c2C1=O (stereo not given),-61,-1,4,.,.,.,.
Cn1c(=O)c2ncn(CC(=O)O)c2n(C)c1=O,6,.,-11,0,0,0,.
CN(CCOc1ccccc1)C(=O)CNC(=O)c1ccc(C(C)(C)C)cc1,.,.,.,1,6,7,.
Cc1cc(/C=C(\C#N)c2nnc(N3CCOCC3)n2-c2ccccc2)c(C)n1-c1ccccc1,-20,0,1,49*,26,23,5
O=C(NNC(=O)c1sc2ccccc2c1Cl)Nc1ccc(Cl)cc1,5,-1,22,3,2,-2,.
CNc1c(N)n(Cc2ccccc2)c(=O)[nH]c1=O,-84,0,-22,42*,43*,37*,30
NS(=O)(=O)c1ccc(CNC(=O)c2cc(-c3cccnc3)nc3ccc(Cl)cc23)cc1,.,.,.,1,0,-6,.
CCOC(=O)Cc1csc(/N=C/c2c(O)n(-c3ccc(C)cc3C)c(=O)c3ccccc23)n1,-41,-2,9,38*,36,28,-26
CC1(C)CC(OC(=O)c2ccco2)CC(C)(C)N1O,3,-2,22,35*,28,43*,-6
Cc1[nH]c2ccccc2c1/C=C/c1cc[n+](C)cc1,-35,-3,-168,.,.,.,.
C=CCN1CN(S(=O)(=O)c2cccc(Cl)c2)c2nc3ccccc3nc21,.,.,.,45*,30,34*,0
Cc1ccc(S(=O)(=O)N2CCCCC2)cc1NC(=O)c1cc(F)c(F)c(F)c1F,.,.,.,1,.,.,.
Cn1c(CC(=O)Nc2ccc(Cl)cc2)nnc1SCC(=O)N1CCOCC1,.,.,.,-2,-3,2,.
CCOC(=O)c1cc(-c2ccc(OC)cc2)nc2c1c(C)nn2CCC(N)=S,-31,-2,-8,1,12,6,.
O=C1c2ccc3c4c(ccc(c24)C(=O)N1c1cccc(O)c1)C(=O)N(c1cccc(O)c1)C3=O,-50,.,49,1,8,8,.
CCOC(=O)CC1=C(C(=O)OCC)C(c2ccc(C)o2)C(C#N)=C(N)O1 (stereo not given),-45,-1,13,34*,31,37*,7
COC(=O)C1CCN(C(=O)c2cc(-c3ccco3)nc3ccccc23)CC1,.,.,.,18,.,.,.
Cc1cc2cc(OCC(=O)O)ccc2n1C,-11,-2,19,39*,20,22,5
C/C(Cc1ccccc1)=N\NC(=O)CNC(=O)c1ccc(Cl)cc1,-16,.,-7,62*,2,5,-5
